# Bioassay records deposited in PubChem BioAssay by National Center for Advancing Translational Sciences (NCATS).
# Most compounds without a hit are left out; they make up all but 3.7% or so of the library.
# Sm TGR inh: inhibitors of Schistosoma mansoni thioredoxin glutathione reductase; AID 485364; hit rate 3% among 360,000; Potency, µM (series often up to 114 µM), for inactives: top-dose activity change, negative = inhibition, usual class: inhibitors; purified TGR, DTNB reduction, TNB absorbance 405 nm; also: nearly all actives have a fitted effect of over 60% in size
#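 Kinetic colorimetric format: TGR-catalysed, NADPH-driven DTNB reduction monitored via TNB absorbance. Enzyme dispensed at 20 nM; compound exposure 15 min at room temperature before reaction start.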
# Tb PYK inh: inhibitors of Trypanosoma brucei pyruvate kinase. Q57TT1. TbPYK enzyme, Kinase-Glo Plus ATP luminescence, 45 min. Potency, µM (series often up to 76.8 µM), for inactives: top-dose activity, negative = inhibition, most hits filed as inhibitors. hit rate 0.12% among 410,000. AID 624173; also: nearly all actives have a fitted effect of over 50% in size
#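 ADP (130 uM final) triggers the TbPYK reaction after compound addition; incubation is 45 min at room temperature. Kinase-Glo Plus is then added and luminescence imaged. Normalized data are fitted to concentration-effect curves.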
# RE007 growth inh: less growth of the S. pombe RE007 Vpr strain. S. pombe RE007 Vpr strain, BacTiter-Glo ATP luminescence, 24 h. hit rate 0.21% among 360,000. AID 651644. Potency, µM (doses to about 92.2 µM), inactives show top-dose activity change, negative = less growth, most hits filed as inhibitors; active = well fitted falling curve with a large enough effect; inconclusive = small, poorly fitted or top-dose-only effect; inactive = no such curve, though single readings can be large or run the other way; also: nearly all actives have a fitted effect of over 50% in size
#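 Fission yeast strain RE007, carrying one chromosomally integrated HIV-1 vpr copy, was seeded at OD 0.01 in PMG+AL medium with 23 nL pinned compound. After 24 h at 30 °C and 99% humidity, viability was read by BacTiter-Glo luminescence.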
# FMDV inh: foot and mouth disease virus antiviral activity; FMDV antiviral cell-based qHTS; Potency, µM (highest dose often 57.9 µM), without a hit: at the highest dose activity change, negative = inhibition, hits mostly inhibitors; hit rate 1.2% among 410,000; calls by dose curve; tested in HEK293T cells; also: read-out not given here; nearly all actives have a fitted effect of over 45% in size
# Starred values were filed as active, the others as inactive; u = inconclusive; x = no result shown. Unless noted, calls follow the shape of the dose curve; as a rule, active = well fitted curve in the direction sought with a large enough effect; inconclusive = small, poorly fitted or top-dose-only effect, or another doubt; inactive = no such curve, though single readings can be large; an effect the other way counts as inactive or inconclusive. % is scaled to controls: 0 for no effect and ±100 for the full control effect; potency is read from the fitted curve at half-maximal effect.
SMILES,Sm TGR inh,Tb PYK inh,RE007 growth inh,FMDV inh
CC[n+]1c(/C=C2/C=C(C)CC(C)(C)C2)sc2ccc(OC)cc21,18µM*,-36%,u,20µM*
Cc1cc(C)n(-c2ccc(C(=O)Nc3cccnc3Cl)cc2)n1,7%,0%,13%,4%
COc1ccc(NC2CC(=O)N(C(C)C)C2=O)cc1 (stereo not drawn),7.9µM*,-10%,-10%,13%
Nc1cccc2nsnc12,35µM*,0%,3%,-10%
CC(=O)N1CCc2cc(Br)cc(S(=O)(=O)CCC(=O)Nc3ccc(C)cc3Cl)c21,-31%,-17%,x,-16%
Cc1ccc2cc(CCNC(=O)c3cccc([N+](=O)[O-])c3)c(=O)[nH]c2c1C,-17%,-6%,6%,22µM*
O=C(O)CN1CCN(Cc2ccc(F)cc2Cl)C1=O,8.9µM*,-1%,2%,7%
Cc1cc2c(C(C)C)c(O)c(O)c(C=O)c2c(O)c1-c1c(C)cc2c(C(C)C)c(O)c(O)c(C=O)c2c1O,50µM*,-12%,x,u
COc1ccc(C(C)=O)cc1COC(=O)c1ccc2ccccc2n1,25µM*,-4%,-9%,8%
COc1ccc(-c2cc(=O)c3c(O)cc(O[C@H]4OC(COC5OC(C)C(O)C(O)[C@H]5O)C(O)C(O)C4O)cc3o2)cc1O (stereo partly drawn),x,-8%,x,x
Cc1occc1C(=O)NCCN1Cc2ccccc2OC(c2ccccc2F)C1 (stereo not drawn),x,x,x,4%
CC(C)(C)CN1CCNC(=O)C1CC(=O)NCc1cccc(-n2cccn2)c1 (stereo not drawn),1%,1%,32%,-1%
COc1ccc(-c2ccc(CCC(=O)O)n2NC(=O)c2ccc(O)cc2)cc1,-29%,2%,4%,4%
O=[N+]([O-])c1cccc(SSc2cccc([N+](=O)[O-])c2)c1,x,11µM*,u,-10%
CN1/C(=C\C(=S)NC(=O)c2ccc([N+](=O)[O-])cc2)C(C)(C)c2ccccc21,-19%,2%,7%,5%
CCOC(=O)c1[nH]c2ccc(F)cc2c1NC(=O)CN1CCN(C/C=C/c2ccccc2)CC1,-18%,6%,23%,32µM*
CSc1nc(NCc2ccco2)c2sc3nc(C(C)C)c4c(c3c2n1)CC(C)(C)OC4,u,4%,u,6%
O=C(CCc1nc2ccccc2s1)N1CCOc2ccc(CN3CCc4sccc4C3)cc2C1,x,x,x,2%
Cc1cnc(C)c(-c2cccc3c2OC(CNC(=O)/C=C/c2ccc(F)c(F)c2)C3)n1 (stereo not drawn),x,x,x,-16%
Cc1cc(C(=O)CSc2nc3ccc(Cl)cc3[nH]2)c(C)n1C,-31%,-16%,-10%,8%
O=C(CC1N=C2c3ccccc3N=C(SCc3ccc(F)cc3)N2C1=O)NCc1ccco1 (stereo not drawn),u,-7%,9%,16%
O=C(OCC#CCNc1nnc(-c2cccc3ccccc23)o1)c1cccs1,18µM*,x,x,x
CO/N=C(/C(=O)N[C@@H]1C(=O)N2C(C(=O)O)=C(CSc3cnns3)CS[C@H]12)c1csc(N)n1,x,-3%,x,x
CCCn1c(CN(Cc2ccccc2)Cc2ccccc2)nc2c1c(=O)n(C)c(=O)n2C,-9%,3%,3%,25µM*
O=c1c2c3c(sc2[nH]c(=S)n1Cc1ccco1)CCC3,14µM*,u,-6%,1%
SMILES,Sm TGR inh,Tb PYK inh,RE007 growth inh,FMDV inh
CCOC(=O)c1sc(NS(=O)(=O)c2ccccc2)nc1C,-28%,-2%,8%,x
COc1cc(-c2nc3ccccn3c2NCc2ccccc2)ccc1SC1CCCCC1,4%,0%,-6%,22µM*
CC1(C)C(=O)Nc2ccccc2N1C(=O)Cn1ncc(Cl)c(Cl)c1=O,10µM*,3%,5%,-22%
O=C(c1cccc([N+](=O)[O-])c1)N1CCN(c2ccc(Nc3ccccc3)nn2)CC1,3%,1%,x,0%
COC(=O)c1cccc(NS(=O)(=O)c2cccs2)c1C,3%,3%,3%,20%
C=CCn1c(NC(=O)c2ccc(Br)o2)c(S(=O)(=O)c2ccccc2)c2nc3ccccc3nc21,u,1%,5%,11%
Oc1ccc(CCNCCCCCCNCCc2ccccc2)cc1O,x,10%,x,x
CCOC(=O)C1=C(Cc2ccc(Cl)cc2)C(=O)c2ccccc2C1=O,3.5µM*,u,35µM*,u
CSc1nc(N)c(N=Nc2ccc([As](=O)(O)O)cc2)c(=O)[nH]1,0.32µM*,-29%,11%,-4%
COc1ccc(N2C(=O)CC(NC3CC3)C2=O)cc1 (stereo not drawn),-21%,7%,-17%,8%
COC(=O)c1[nH]c2cc(C)ccc2c1NC(=O)CN1CCc2cc(OC)c(OC)cc2C1,-11%,-1%,13%,22µM*
CCOC(=O)C1CCN(c2nc(C)nc3c2oc2ccccc23)CC1,0%,3%,1%,u
O=S(=O)(Nc1cccc(-c2ccc(N3CCCC3)nn2)c1)c1ccccc1C(F)(F)F,1%,3%,x,38%
Cc1ccc(C)c(S(=O)(=O)c2cn(Cc3ccccc3)c3cc(F)c(F)cc3c2=O)c1,6%,2%,x,18%
O=C(Cn1ncc(Cl)c(Cl)c1=O)N1CCOCC1,-29%,1%,5%,0%
O=C(NCCNc1ccc([N+](=O)[O-])cc1)c1cccc(Br)c1,0%,2%,-8%,-9%
NC1=NC(=O)C(=Cc2ccccc2)S1,x,-10%,2%,11%
CCN1/C(=C/c2ccc3cccc(C)c3[n+]2CC)Sc2ccccc21,26%,-5%,u,7.9µM*
COc1cc(=O)n2c(c1C(=O)N(C)Cc1ccsc1)CCN(Cc1cnn(C)c1C)CC2,x,x,x,7%
N#Cc1cc(Sc2ccccn2)c([N+](=O)[O-])cc1C#N,35µM*,6%,111%,-9%
Fc1cccc(/C=C2\CCCC3=C2NC(=S)NC3c2cccc(F)c2)c1 (stereo not drawn),20µM*,u,-14%,-28%
O=S(=O)(c1ccc(Cl)cc1)c1snnc1-c1ccccc1,13µM*,0%,-20%,10µM*
O=C(N/N=C/c1cc(Cl)cc([N+](=O)[O-])c1O)NC12CC3CC(CC(C3)C1)C2,-24%,-9%,-6%,22µM*
CN1CCc2c(C#N)c(Cl)nc(Cl)c2C1,32µM*,0%,9%,-9%
CCCCCCNC(=O)N[C@@H](Cc1ccc(O)cc1)C(=O)NCCC[C@H]1CN2C(=NC[C@H]2C)N1CC1CCC1,u,-4%,-21%,72%
SMILES,Sm TGR inh,Tb PYK inh,RE007 growth inh,FMDV inh
COC(=O)c1cccc(Cn2c(Cl)c(/C=N/Nc3ccccc3C)sc2=O)c1,7.9µM*,-8%,2%,-11%
CCN1CCN(Cc2c(O)ccc3oc(C)c(C(=O)Nc4cccc(Cl)c4C)c23)CC1,-2%,2%,x,-17%
CN(C)C(=S)SSC(=S)N(C)C,-33%,4.5µM*,3.2µM*,0%
CCN(CC)C(=O)c1ccc2c(c1)C1C=CCC1C(C(=O)O)N2 (stereo not drawn),0.45µM*,u,x,-27%
Cc1cnc(SCc2ccccn2)nc1C1CCCN(C(=O)c2ccc3c(c2)OCCO3)C1 (stereo not drawn),x,x,x,-3%
CC1(C)CC(=O)c2c(O)cc(OCC(=O)Nc3ccc(S(N)(=O)=O)cc3)cc2O1,-23%,4%,-4%,u
